± gives the standard deviation.
Each compound was assayed on Streptococcus suis HE06 (assay: percent growth relative to DMSO control; higher = less growth inhibition). Settings: 10 µM; incubation time 18 h.
Description: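 CLSI broth microdilution: 5x10^4 CFU of Streptococcus suis (strain P1/7 or HE06) incubated with 10 µM Pathogen Box compound in cation-adjusted Mueller Hinton broth, 37 °C, 5% CO2, 18 h. Growth read as OD600 and expressed as percent of the DMSO-treated control (100%); mean ± SD of three independent experiments.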
In the case of COC(=O)c1ccc(F)cc1NS(=O)(=O)c1cccc(-c2cnn(Cc3ccccc3)c2)c1, the percent growth is reported as 99.6 ± 8.2%. Work on O=C(NC1=NCCS1)c1sc2cc(F)ccc2c1Cl yielded a percent growth of 93.8 ± 5.2%. With O=C(c1cc2ccccc2o1)N1CCN(Cc2ccc3c(c2)OCO3)CC1 the percent growth was 84.6 ± 20%. For O=C(c1ccco1)N(CCCn1ccnc1)c1nc2c(Cl)cccc2s1, the percent growth was 36.6 ± 38%. With COc1cc(Br)cc2cc(C(=O)Nc3cccc(C(F)(F)F)c3)c(=O)oc12 the percent growth was 116 ± 26%. O=C(Nc1cccc(Cl)c1)c1cnc(N2CCN(c3ccncc3)CC2)c(Cl)c1 was tested, and the percent growth was 62 ± 36%. Nc1ncnc2c1c(Cc1cccc3ccccc13)nn2CC1CCNCC1 gave a percent growth of 105 ± 44%. Nc1ncnc2c1ncn2C[C@@H](O)[C@@H](O)C(=O)O was tested, and the percent growth was 75.9 ± 17%. For N=C(N)c1ccc(OCCCCCOc2ccc(C(=N)N)cc2)cc1, the percent growth was 146 ± 200%. For CC(c1cc(Cl)cc(Cl)c1)N(C)c1ncc2c(N)nc(N)nc2n1 (stereo not drawn), the percent growth was 84.7 ± 21%. With O=C(C1CCCCC1)N1CC(=O)N2CCc3ccccc3C2C1 (stereo not drawn) the percent growth was 79.3 ± 24%. With NC(=O)c1cc(-c2ccsc2)ccc1OCCOc1ccccc1 the percent growth was 118 ± 40%. With COc1ccc(OC(C)C(=O)Nc2ccc(Cl)cc2C)cc1 (stereo not drawn) the percent growth was 107 ± 13%. With CCOc1ccc(OCC(=O)Nc2cc(C)cc(C)c2)cc1 the percent growth was 96.3 ± 4.6%. Work on COC(=O)c1c(NC(=O)c2cc3ccccc3oc2=O)sc2c1CCN(Cc1ccccc1)C2 yielded a percent growth of 84.2 ± 11%. Compound COC(=O)c1c(NC(=O)c2c(F)c(F)c(F)c(F)c2F)sc2c1CCCCC2 has a percent growth of 105 ± 7.8%. CC(C)(C)OC(=O)N1CCN(c2nccc(-c3ccc(-c4ccc(Cl)cc4)s3)n2)CC1 was tested, and the percent growth was 88.2 ± 12%. With C[C@H](C(N)=O)N1CCCC[C@@H]1c1ccc(OCc2cccc(F)c2)cc1 the percent growth was 125 ± 34%.
